Shown are actives, neighbours in structure and some others; about 10% of the full set was active somewhere.
HPGD inh: HPGD (human) dehydrogenase inhibition; Potency, µM, for inactives: top-dose activity change, negative = inhibition, hits mostly inhibitors; hit rate 4.3% among 150,000; purified HPGD, NADH fluorescence kinetic, PGE2 substrate; P15428; also: potency is read from the fitted curve at half-maximal effect
Target sequence (P15428 whole entry, looked up): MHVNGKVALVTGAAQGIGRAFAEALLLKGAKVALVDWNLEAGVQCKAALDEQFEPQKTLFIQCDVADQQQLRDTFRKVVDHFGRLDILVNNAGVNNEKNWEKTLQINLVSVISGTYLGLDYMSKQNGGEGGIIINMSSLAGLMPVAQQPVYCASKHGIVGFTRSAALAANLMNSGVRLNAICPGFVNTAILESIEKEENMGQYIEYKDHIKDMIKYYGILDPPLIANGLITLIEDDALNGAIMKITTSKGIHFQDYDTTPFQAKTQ
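NADH formation kinetics: reaction with 30 uM PGE2 and 1 mM NAD+ (final), 20 nM enzyme, Tris-HCl pH 8 with Tween 20, after 15 min compound preincubation at room temperature. Fluorescence change, last versus first of five reads.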
ALDH1A1 block: inhibitors of human aldehyde dehydrogenase 1A1; Potency, µM (doses to about 75.3 µM), for the others: top-dose activity, negative = inhibition, actives largely listed as inhibitors; Purified ALDH1A1, NADH fluorescence, propionaldehyde substrate; P00352; hit rate 7.3% among 220,000; AID 1030;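 also: potency is read from the fitted curve at half-maximal effect; plate controls were no enzyme wells and a reference inhibitor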
PNC assembly inh: perinucleolar compartment assembly inhibition. PC3M PTB-GFP, PNC prevalence imaging, 16 h; active compounds read low. activity change (PNC), negative = inhibition, % at 10 µM. hit rate 3.1% among 140,000. AID 2417;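 active = readout at or below -70, meaning at least 70% loss of cells showing the perinucleolar compartment, a nuclear body marking cancer cells; inconclusive = readout between -30 and a set limit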;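 also: plate controls were DMSO wells for no effect and camptothecin positive control wells for full effect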
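Compounds are pinned in duplicate onto adhered PC3M cells stably expressing GFP-tagged PTB and incubated 16 h at 37 C. Cells are then fixed, nuclei stained with Hoechst, and PNC-positive cells counted.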
KinaseGlo FLuc: blocks Kinase-Glo luciferase, a counter-screen artifact. Q27757. Kinase-Glo luciferase, ATP luminescence, 8 min. Potency, µM (doses to about 38.3 µM), for inactives: at the highest dose activity change, negative = inhibition, hits mostly inhibitors. hit rate 0.28% among 200,000. AID 1379; active = well fitted inhibition curve with a large enough effect; inconclusive = small, poorly fitted or top-dose-only effect; also: potency is read from the fitted curve at half-maximal effect; nearly all actives have a fitted effect of over 60% in size
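Substrate mix (final 50 mM imidazole pH 7.2, 50 mM KCl, 7 mM MgCl2, 10 uM ATP, 0.01% Tween 20, 0.05% BSA) plus pin-tool compound, then Kinase-Glo detection mix; 8 min ambient, luminescence read.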
LMNA splice mod: modulators of lamin A splicing; Potency, µM (titrated, usually from 46.1 µM), for the others: at the top dose ratio change, negative = inhibition, hits mostly inhibitors; hit rate 0.01% among 200,000; HeLa LMNA splicing GFP/RFP minigene ratio, 48 h; active = well fitted inhibition curve with a large enough effect in the signal ratio, with a control signal flat, not every such curve was filed as active; inconclusive = small, poorly fitted or top-dose-only effect, or effect the other way, or a change in a side signal; the % refers to the signal ratio; also: potency is read from the fitted curve at half-maximal effect
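S3 HeLa stable clones carrying a lamin A-EGFP splicing minigene plus DsRed2 were seeded at 600 cells/well in Opti-MEM with 2% FBS, pin-dosed and incubated 48 h at 37°C. Acumen cytometry (488 nm) gave the GFP/RFP total-intensity ratio.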
IMPase inh: membrane-permeable compound that blocks inositol monophosphatase; P97697; CHO-M1 cells, IP1 accumulation, HTRF TR-FRET ratio; inhibition (IP1 accumulation), % at 46.1 µM; 120,000 tested, under 10 active; active = well fitted curve in the direction sought with a large enough effect in the signal ratio, not every such curve was filed as active; inconclusive = small, poorly fitted or top-dose-only effect, or a change in a side signal; inactive = no such curve, though single readings can be large or run the other way; the % refers to the signal ratio;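 also: cells stimulated with carbachol in lithium chloride buffer; plate controls were DMSO basal wells for no effect and reference inhibitor wells for full effect; higher means more IMPase inhibition seen as more IP1 and lower FRET ratio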
Target sequence (P97697 whole entry, looked up): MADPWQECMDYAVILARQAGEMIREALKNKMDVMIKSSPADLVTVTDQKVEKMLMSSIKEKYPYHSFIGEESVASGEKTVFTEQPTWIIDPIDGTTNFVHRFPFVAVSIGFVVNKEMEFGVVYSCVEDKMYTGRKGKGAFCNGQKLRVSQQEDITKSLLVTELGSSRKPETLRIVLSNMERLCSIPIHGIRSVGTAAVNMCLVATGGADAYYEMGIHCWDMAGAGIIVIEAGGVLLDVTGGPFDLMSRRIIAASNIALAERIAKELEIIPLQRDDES
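Seeded CHO-M1 cells were dosed with compound at up to 46 uM, stimulated with carbachol for 30 min, then lysed in IP-One detection reagents. Higher IP1 lowers the TR-FRET signal.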
* hit, by the source's call; ? = inconclusive; / = not tested or not shown; [ ] = another dose, or the depositor's remark. Unless noted, calls follow the shape of the dose curve; as a rule, active = well fitted inhibition curve with a large enough effect (not every such curve was filed as active); inconclusive = small, poorly fitted or top-dose-only effect, or another doubt; inactive = no such curve, though single readings can be large or run the other way. Unless noted, % is scaled to controls: 0 for no effect and ±100 for the full control effect.

SMILES	HPGD inh	ALDH1A1 block	PNC assembly inh	KinaseGlo FLuc	LMNA splice mod	IMPase inh
O=C(NCc1cccs1)C1CCC(CNS(=O)(=O)c2ccccc2)CC1 (stereo not given)	/	5µM*	/	0%	/	/
CCOCCc1nn2c(=O)cc(COC(=O)CNC(=O)c3cccc(C)c3)nc2s1	/	/	/	/	-1%[46 µM]	/
O=[N+]([O-])c1cccc(NC(=S)NCCc2ccccc2)c1	7.9µM*	-1%	43	3%	?	19
CC(=O)c1ccc(NC(=O)C2CCC(CNS(=O)(=O)c3cccs3)CC2)cc1 (stereo not given)	/	/	/	/	/	1
CCCS(=O)(=O)N1CC(=O)N(c2cccc(Cl)c2)C(C)(C(=O)NC2CCCCC2)C1 (stereo not given)	/	/	/	/	22%[46 µM]	/
CCC(Sc1nnnn1C)C(=O)Nc1ccc(C(C)=O)cc1 (stereo not given)	-8%	-9%	-87*	0%	-3%	5
CCn1c(=O)sc2cc(NS(=O)(=O)c3ccc(C)cc3)ccc21	/	/	/	/	/	-5
COc1ccc(-c2oc3ccc(C)cc3c(=O)c2O)cc1OC	-5%	?	/	2%	/	-19
Cc1ccc2nc(NC(=O)c3ccc4ncsc4c3)sc2c1	?	?	31	2%	-4%	-5
O=C(CNC(=O)/C=C/c1ccccc1)N=Nc1c(O)n(Cc2ccccc2)c2ccccc12	-12%	3.5µM*	-8	6%	-7%	0
CCN(CC)S(=O)(=O)c1ccc(N2CCOCC2)c(NC(=O)c2ccccc2F)c1	/	?	/	0%	/	/
Cc1ccc(CNC(=O)C2CCC(CNS(=O)(=O)c3ccc(C)cc3)CC2)cc1 (stereo not given)	/	/	/	/	-1%[46 µM]	/
Cn1c(=O)c(Nc2ccc(O)cc2)c2c3c(cccc31)C(=O)c1ccccc1-2	25µM*	-2%	-18	-14%	-17%	/
CN(Cc1ccco1)c1cc(-c2ccc3c(c2)OCO3)ncn1	/	?	/	/	28%	/
COc1ccc(C(=O)COC(=O)c2ccc(N(C)C)cc2)cc1	/	1%	/	1%	?	/
O=[N+]([O-])c1cccc(CNCc2ccccc2)c1	/	-5%	/	-1%	/	/
Cc1ccc(-c2nn(C)c(=O)c3ccccc23)cc1S(=O)(=O)NCCN1CCOCC1	?	-4%	?	0%	-11%	1
O=C(Nc1ccc(C(=O)N2CCCC2)cc1)c1ccccc1F	3.2µM*	-8%	-21	?	-3%	3
CCOC(=O)C1=NNC2C(=O)N(C3CCCCC3)C(=O)C12 (stereo not given)	-5%	13µM*	-11	-3%	1%	21
O=C(CSc1nc2ccccc2c2nc3ccccc3n12)NCc1ccco1	?	?	-83*	4%	?	7
Cc1ccc(-c2nn3nnnc3c3ccccc23)cc1C	-13%	7.1µM*	29	0%	4%[0.0737 µM]	4
NC(=O)C1CCCN(C(=O)c2ccc(Cl)cc2)C1 (stereo not given)	-21%	3%	27	-1%	19%	11
Cc1cccc(OCC(=O)Nc2nnc(-c3ccco3)s2)c1	/	32µM*	/	2%	-13%[46 µM]	/
CCC(C)NC(=O)c1ccc(CSc2nc3ccncc3n2Cc2ccc(F)cc2)cc1 (stereo not given)	?	-14%	60	0%	-8%	/
COc1ccc(-c2nc3c(c4c2C[C@H](c2ccccc2)OC4)CN(S(=O)(=O)c2ccc(C#N)cc2)CC3)c(C)c1	1%	0.5µM*	/	-8%[7.66 µM]	?	/
SMILES	HPGD inh	ALDH1A1 block	PNC assembly inh	KinaseGlo FLuc	LMNA splice mod	IMPase inh
O=C(NCc1ccco1)C12CN(Cc3ccccc3)CC1C(c1cccc([N+](=O)[O-])c1)=NO2 (stereo not given)	-9%	-6%	-86*	-4%	5%	3
Cc1ccc(S(=O)(=O)N2c3ccccc3OCC2c2ccccc2)cc1 (stereo not given)	-10%	10%	-100*	0%	?	2
O=C1C=C(NCc2ccc(Cl)cc2)CC(c2ccco2)C1 (stereo not given)	-17%	-7%	16	13%	-9%	7
CC1CCC(N2CC(=O)N(C3CCCC3)C(c3ccc(Cl)cc3)C2=O)CC1 (stereo not given)	/	/	/	/	10%[46 µM]	/
CC(C)c1[nH]nc2c1C(C1C=CCCC1)C(C#N)=C(N)O2 (stereo not given)	/	14µM*	/	/	?	/
Cc1ccc(CNC(=O)CCCN2C(=O)c3cccnc3Oc3ccc(Cl)cc32)cc1	/	/	/	/	-1%[46 µM]	/
COCn1c(=O)c2c(nc(SC3=NCCS3)n2Cc2ccccc2C)n(COC)c1=O	-17%	2.8µM*	-13	-8%	4%	-2
Cn1cnc(S(=O)(=O)N2CCCC(C(=O)Nc3cccc(C#N)c3)C2)c1 (stereo not given)	/	/	/	/	-5%[46 µM]	/
Nc1ccn([C@H]2O[C@H](CO)[C@@H]3[O][Sn]([c]4ccccc4)([c]4ccccc4)[O][C@H]32)c(=O)n1	-17%	-14%[13.5 µM]	/	-6%[7.66 µM]	/	/
NC(=O)COc1ccc(-c2noc(COc3ccc(Cl)cc3)n2)cc1	/	/	/	/	/	4
CC(C)N1CC=C2C(C#N)=C(N)C(C#N)(C#N)[C@H](c3ccoc3)[C@H]2C1	?	?	115	-4%	-6%	6
Cc1ccc(S(=O)(=O)NC(CC(=O)NCc2ccco2)c2ccco2)cc1 (stereo not given)	-13%	25µM*	35	4%	-5%	?
COC(=O)Cc1c(C)c2c(OCc3nn[nH]n3)cc(C)cc2oc1=O	/	?	37	/	5%	-3
O=C(COC(=O)c1cccs1)c1ccc2c(c1)OCCO2	16µM*	18µM*	-19	2.5µM*	4%	-7
Cc1[nH]ccc(=O)c1OCc1ccccc1	-15%	10%	-111*	-1%	-6%	-1[1.84 µM]
O=[N+]([O-])c1cc(-c2cnc3ccccc3n2)ccc1Oc1ccc(Br)cc1	-5%	-11%	-106*	4%	8%	3
Cc1cc(C)nc(NS(=O)(=O)c2ccc(NC(=O)Nc3ccccc3)cc2)n1	/	2%	/	0%	?	/
CCOC(=O)c1c(-c2ccc(C)s2)csc1N	/	3.2µM*	/	-1%	/	/
COc1cccc(CN(C)C(=O)c2ccc(S(=O)(=O)N3CCCC3)cc2)c1OC	-5%	11µM*	10	-2%	?	-4
COC(=O)c1cn(C(=O)c2ccc(Br)o2)c2ccccc12	-5%	32µM*	?	2%	-13%	1
Cc1nc2cnc(N3CCN(C)CC3)nc2n(Cc2ccc(F)cc2)c1=O	/	?	/	/	1%	/
O=C(Oc1ccccc1/C=C\C(=O)c1cc2ccccc2o1)c1cccc(F)c1	?	8.9µM*	?	2%	?	?
